In PubChem BioAssay AID489028 (Sanford-Burnham Center for Chemical Genomics, 2010):
Hit rate of the full screen: of about 10,000 compounds, about 5,600 (56%) were called active. Cut-off read from the data, not from the text of the source: active = inhibition above about 40%; inactive = the rest. The set was probably picked from earlier hits. The list is a sample of the results.

What follows are molecules tested against Protein Mdm4 (Homo sapiens) + E3 ubiquitin-protein ligase Mdm2 (Homo sapiens) (UniProt O15151+Q00987) (assay: inhibition of human Mdm2/MdmX pairing – luminescence, single concentration, confirmation (AID 489028)). Conditions: Mdm2-MdmX binding, luminescent assay; at 8 µM; active compounds read high.
Sequence of Protein Mdm4 (Homo sapiens) + E3 ubiquitin-protein ligase Mdm2 (Homo sapiens) (O15151 whole entry, looked up): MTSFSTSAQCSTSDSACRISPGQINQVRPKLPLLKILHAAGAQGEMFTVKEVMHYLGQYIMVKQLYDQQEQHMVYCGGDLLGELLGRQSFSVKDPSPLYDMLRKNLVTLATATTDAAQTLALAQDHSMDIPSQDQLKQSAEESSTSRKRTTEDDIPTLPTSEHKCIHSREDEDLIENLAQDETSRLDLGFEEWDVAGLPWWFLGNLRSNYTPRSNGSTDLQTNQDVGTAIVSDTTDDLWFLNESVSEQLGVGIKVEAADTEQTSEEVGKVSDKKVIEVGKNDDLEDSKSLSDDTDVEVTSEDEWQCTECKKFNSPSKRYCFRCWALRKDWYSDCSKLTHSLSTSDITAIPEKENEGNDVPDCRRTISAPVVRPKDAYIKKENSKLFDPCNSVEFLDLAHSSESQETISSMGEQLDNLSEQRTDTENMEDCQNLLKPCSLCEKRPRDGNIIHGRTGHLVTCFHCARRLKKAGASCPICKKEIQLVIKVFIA
Sequence of Protein Mdm4 (Homo sapiens) + E3 ubiquitin-protein ligase Mdm2 (Homo sapiens) (Q00987 whole entry, looked up): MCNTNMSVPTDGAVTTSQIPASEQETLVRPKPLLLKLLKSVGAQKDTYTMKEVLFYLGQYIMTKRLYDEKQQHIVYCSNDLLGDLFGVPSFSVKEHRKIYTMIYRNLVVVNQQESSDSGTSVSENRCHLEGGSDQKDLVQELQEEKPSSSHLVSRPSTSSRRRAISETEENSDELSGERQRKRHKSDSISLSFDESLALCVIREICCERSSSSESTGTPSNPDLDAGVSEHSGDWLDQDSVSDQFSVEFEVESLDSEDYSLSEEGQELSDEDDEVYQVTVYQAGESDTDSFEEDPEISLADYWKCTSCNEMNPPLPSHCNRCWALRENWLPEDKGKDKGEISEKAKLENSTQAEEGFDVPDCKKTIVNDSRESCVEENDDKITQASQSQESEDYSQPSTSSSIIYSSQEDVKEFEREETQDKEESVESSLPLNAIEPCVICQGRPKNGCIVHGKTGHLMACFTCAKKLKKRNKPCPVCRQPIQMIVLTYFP

| SMILES | inhibition |
| --- | --- |
| CN1CCN(CCCNC(=O)c2ccc(/C=C3\Oc4ccccc4N(Cc4ccc(Cl)cc4)C3=O)cc2)CC1 | 55% (active) |
| COc1ccc(CN2CN(C(C)C)CSC2=S)cc1 | -10.1% (inactive) |
| N#Cc1c(NC(=O)CSc2nc3ccccc3c(=O)n2Cc2ccco2)sc2c1CCCC2 | 36.7% (inactive) |
| Nc1cccc(-c2cc(-c3ccccc3)nc(-c3cccc(N)c3)n2)c1 | 9.85% (inactive) |
| C=C(C)COc1ccc(-c2n[nH]c(C)c2-c2ccccc2OC)c(O)c1 | 18.3% (inactive) |
| N#Cc1c(N)nc2c3c(sc(=N)c2c1N)NC(=O)CC3c1ccccc1Cl (configuration not stated) | 2.45% (inactive) |
| COc1cccc(CNC(=O)c2nnn(CC(=O)Nc3cc(Cl)ccc3C)c2N)c1 | 62.3% (active) |
| CS(=O)(=O)N(CC(O)Cn1c2ccccc2c2ccccc21)c1cccc2ccccc12 (configuration not stated) | 15.5% (inactive) |
| COc1ccc(NC(=O)/C(Cl)=C(/Cl)S(=O)Cc2ccc(C)cc2)cn1 (configuration not stated) | 99.5% (active) |
| Cn1c(=O)n(C)c2cc(C(=O)Nc3ccc(Br)cc3)ccc21 | 35.1% (inactive) |
| O=C(NCc1ccccc1)C1=C[C@@H](C2CCCCC2)C[C@@H](OCc2ccc(CO)cc2)O1 | 32.2% (inactive) |
| CCOC(=O)c1c(-c2cccc(C)c2)csc1NC(=O)c1c(-c2ccccc2)noc1C | 92.6% (active) |
| CN(C)CCCN(C(=O)c1ccc(S(=O)(=O)N2CCCc3ccccc32)cc1)c1nc2ccc(F)cc2s1 | 29.9% (inactive) |
| Cc1cccc(NC(=O)c2nc(S(=O)(=O)Cc3ccccc3)ncc2Cl)c1 | 95.2% (active) |
| CC(NC(=O)Nc1ccccc1)C(c1cccs1)N1CCN(c2ccccc2)CC1 (configuration not stated) | 70.3% (active) |
| CCCCn1ccnc1C(=O)c1cccc(S(=O)(=O)N2c3ccccc3CC2C)c1 (configuration not stated) | 9.35% (inactive) |
| Oc1cccc(/C=N/Nc2ccc(Cl)nn2)c1O | 61.2% (active) |
| CCc1ccc2c(c1)C1(NN=C(c3ccccc3)S1)C(=O)N2 (configuration not stated) | 53.1% (active) |
| C=CC[C@H](CC(=O)N(CCO)Cc1ccccc1)C(=O)N[C@@H](COC(=O)[C@@H](CC=C)Cc1ccc(F)cc1)Cc1ccccc1 | 1.35% (inactive) |
| OC(CNCC1CCCO1)Cn1c2ccc(Br)cc2c2cc(Br)ccc21 (configuration not stated) | 38% (inactive) |
| CCc1ccc(-c2cc3c(=O)n(CC(=O)NCCCN4CCN(Cc5ccccc5)CC4)nc(C)n3n2)cc1 | 55.5% (active) |
| CC(NC(=O)c1ccc(N2CCNCC2)c([N+](=O)[O-])c1)C12CC3CC(CC(C3)C1)C2 (configuration not stated) | 73% (active) |
| COc1ccccc1N1CCN(C(=O)c2cc(=O)c3cc(C)cc(C)c3o2)CC1 | 66.8% (active) |

| SMILES | inhibition |
| --- | --- |
| COc1ccc(-c2cc(C(=O)N(C)Cc3ccc(OC)c(OC)c3OC)c3ccccc3n2)cc1OC | 46.9% (active) |
| Cc1cccc(NC(=O)Nc2cccc(Oc3c(F)c(F)c(F)c(F)c3F)c2)c1 | 73% (active) |
| CN(C)CCCN(C(=O)c1ccc(S(=O)(=O)N2CCCCCC2)cc1)c1nc2cc3c(cc2s1)OCCO3 | 29.6% (inactive) |
| CN(C)c1ccc(-n2cccc2/C=C2/SC(=Nc3ccc(F)cc3)NC2=O)cc1 | 12.6% (inactive) |
| N/C(=N\OC(=O)N1c2ccccc2Sc2ccccc21)c1ccc(Br)cc1 | -3.5% (inactive) |
| COc1ccc(C2CC(c3ccccc3)=NN2C(=O)c2ccc(Cl)c([N+](=O)[O-])c2)cc1 (configuration not stated) | 46.1% (active) |
| CCCc1nc2c(c(=O)c3ccccc3n2C)c(=O)n1C1CCCCCC1 | 87.2% (active) |
| CSc1nc(N)c(C#N)c(-c2ccccc2Cl)c1C#N | 22.9% (inactive) |
| CC(=O)c1ccc(S(=O)(=O)N2CCN(C(=O)/C=C/c3ccc4ccccc4n3)CC2)cc1 | 71.5% (active) |
| C=CCN(CC=C)S(=O)(=O)c1ccc(C(=O)Nc2nc3c(s2)CCc2ccccc2-3)cc1 | 24.2% (inactive) |
| Oc1c(CN2CCN(c3ccc(F)cc3)CC2)cc(Cl)c2cccnc12 | 85.5% (active) |
| COc1ccc(CN(C)C(=O)c2cc(-c3ccc(C)cc3C)nc3ccccc23)c(OC)c1OC | 60.2% (active) |
| COc1cccc2sc(NNC(=O)c3nc4ccccc4s3)nc12 | 45.7% (active) |
| O=C(CCn1c(=S)[nH]c2cc3c(cc2c1=O)OCO3)NCc1ccc(Cl)cc1 | 5.65% (inactive) |
| CCn1c(/C=C/Nc2ccccc2)[n+](CC)c2ccc(C(=O)OCC(F)(F)F)cc21 | 13.1% (inactive) |
| O=C(COc1ccccc1F)Nc1nc(-c2ccccn2)cs1 | 53.6% (active) |
| O=c1[nH]c(CCl)nc2cc(-c3ccc(Cl)cc3)sc12 | 7.45% (inactive) |
| COc1ccccc1C1C2=C(COC2=O)Nc2cc3c(cc21)OCO3 (configuration not stated) | 62.8% (active) |
| CCOC(=O)c1c(NC(=O)c2ccc(S(=O)(=O)N(C)CC3CCCO3)cc2)sc2c1CC(C)(C)NC2(C)C (configuration not stated) | 47.1% (active) |
| N=c1c2c(-c3ccccc3)c(-c3ccccc3)n(Cc3ccccc3)c2ncn1CCCO | 62.9% (active) |
| C/C(=N\NC(=O)c1ccccc1F)c1ccccn1 | 41.9% (active) |
| CC[C@]1(O)C[C@@H]2CN(CCc3c([nH]c4ccccc34)[C@@](C(=O)OC)(c3cc4c(cc3OC)N(C)[C@H]3[C@@](O)(C(=O)OC)[C@H](OC(C)=O)[C@]5(CC)C=CCN6CC[C@]43[C@@H]65)C2)C1 | 72.5% (active) |
| O=C(CCCN1C(=O)/C(=C/c2ccco2)SC1=S)Nc1ccccc1 | 70.8% (active) |

| SMILES | inhibition |
| --- | --- |
| COc1cc(NS(=O)(=O)c2ccc3ccccc3c2)c2ncccc2c1 | 88.3% (active) |
| Cc1nnnn1/C(=C\c1ccccc1)C(=O)OCC(=O)N1CC2(C)CC1CC(C)(C)C2 (configuration not stated) | 47.9% (active) |
| COC(=O)c1cc(NC(=O)c2nn(C)c(=O)c3ccccc23)cc(C(=O)OC)c1 | 3.8% (inactive) |
| O=C(CSc1cccc2cccnc12)N/N=C/c1cccnc1 | 45% (active) |
| C[C@@H](NC(=O)OC(C)(C)C)c1nnc(S(=O)(=O)Cc2ccccc2)o1 | 54% (active) |
| CCOC(=O)C1=C(NC(=S)NC(=O)c2ccccc2)c2ccccc2CC1(C)C | 28.8% (inactive) |
| Cc1ccc(N(Cc2cc(=O)[nH]c3ccccc23)C(=O)CCl)cc1 | 74.9% (active) |
| CC1CCCCC1NC(=O)/C(C#N)=C/C=C/c1ccccc1[N+](=O)[O-] (configuration not stated) | 93% (active) |
| O=[N+]([O-])c1ccc(Oc2ccc(F)cc2Br)c2ccncc12 | 53.5% (active) |
| O=C(Cc1csc(Nc2nc(=S)[nH]c3ccccc23)n1)NCCCN1CCN(c2cccc(Cl)c2)CC1 | 5% (inactive) |
| CCc1nn(-c2cc(Oc3cccc4ccccc34)nc(-c3ccccc3)n2)c(N)c1C#N | 13.9% (inactive) |
| COc1ccc(NC(=O)c2cc(-c3cc(OC)c(OC)c(OC)c3)nc3ccccc23)c(OC)c1 | 57% (active) |
| Cc1cccc(CS(=O)(=O)c2ncc(Cl)c(C(=O)Nc3ccc(F)cc3)n2)c1 | 75.5% (active) |
| O=C(Nc1cccc(-c2cccc(Cl)c2)c1)C1CCN(C2CCC2)CC1 | 31.5% (inactive) |
| COc1cccc(-n2c(SCC(=O)NC3CCCCC3)nc3n[nH]c(C)c3c2=N)c1 | 51.4% (active) |
| CCOC(=O)/C=C/C(=O)OCC(=O)NC(c1ccccc1)c1ccccc1 | 74.5% (active) |
| COc1ccc(CC(=O)N/N=C(\C)c2ccccn2)cc1 | 14.6% (inactive) |
| Cc1nc(SCC(=O)Nc2cc(C)on2)c2c(C)c(C)sc2n1 | 27.6% (inactive) |
| CCN(CCCNC(=O)c1ccc2c(c1)NC(=O)CN2C)c1cccc(C)c1 | 20.2% (inactive) |
| COc1cc([N+](=O)[O-])ccc1NC(=O)COC(=O)CCOc1ccc(C)cc1 | 21.9% (inactive) |
| CCCn1nc(C(=O)Nc2ccc3nc(C)sc3c2)c2ccccc2c1=O | 24.9% (inactive) |
| N/C(=N\OC(=O)c1ccc2c(c1)OCO2)c1ccc(Br)cc1 | 40.2% (active) |
| CCOc1cc(NC(=O)c2ccco2)c(OCC)cc1NC(=O)COc1ccccc1 | 25.9% (inactive) |

| SMILES | inhibition |
| --- | --- |
| Cc1ccccc1C(CC(=O)c1cccs1)C(C#N)C#N (configuration not stated) | 54.7% (active) |
| FC(F)(F)c1nnc2c3ccccc3c(Cl)nn12 | 47% (active) |
| CC(C)n1cnc2c(Nc3cccc(Cl)c3)nc(N(CCO)CCCO)nc21 | 60.8% (active) |
| O=C1NC[C@@H](c2ccccc2)OC(=O)[C@H](Cc2ccc(F)cc2)CC/C=C/C[C@H]1CC(=O)N(CCO)Cc1ccccc1 | 54.5% (active) |
| Cc1cccc(CN2CCC(CNC(=O)Nc3ccc(F)c(Cl)c3)CC2)c1 | 36% (inactive) |
| O=C1CN(c2nc(-c3ccccc3)c3cc(Br)ccc3n2)c2ccccc2N1 | 16.2% (inactive) |
| Cc1cc(C(=O)COC(=O)CNC(=O)c2ccc(F)cc2)c(C)n1Cc1ccco1 | 72.7% (active) |
| CCCCCCCCCCOC(=O)Cn1c(COc2ccc(C)cc2)[n+](C)c2ccccc21 | 74.3% (active) |
| Cn1c(C(=O)NCCCN2CCN(c3cccc(Cl)c3)CC2)cc2c(=O)n(C)c3ccccc3c21 | 37.8% (inactive) |
| CCN1/C(=C\c2ccc3ccccc3[n+]2CC)Sc2cc(C)ccc21 | 78.1% (active) |
| CN(C)CCCn1c(=O)n(Cc2ccccc2)c(=O)c2c3c(sc21)CCCCC3 | 37.5% (inactive) |
| Cc1cc(C)nc(S/C=C/C(=O)c2ccccc2)n1 | 32.4% (inactive) |
| Oc1ccc(/C=N/Nc2nc(-c3ccccc3F)nc3ccccc23)c(O)c1 | 54.6% (active) |
| COc1ccc(CNC(=O)C[C@H]2C[C@H](C(=O)N3CCOCC3)[C@@]3(CCC4CCCC4)c4[nH]c5ccc(Cl)cc5c4CCN3C2=O)cc1OC | 49.1% (active) |
| CN1CCN(c2ccccc2NC(=O)COc2ccc(C3CCCCC3)cc2)CC1 | 20% (inactive) |
| CCCC[C@@H]1CN=C(N)N1CCc1cc(C(F)(F)F)cc(C(F)(F)F)c1 | 32.2% (inactive) |
| CCN1CCN(CCNC(=O)c2ccc(/C=C3/Sc4ccccc4N(Cc4cccc(C)c4)C3=O)cc2)CC1 | 81.8% (active) |
| CC(Nc1nc(N2CCCC2)nc2ccccc12)c1ccccc1 (configuration not stated) | 40.5% (active) |
| CCCCNc1c(-c2cccc(Sc3ccc(OC)cc3)c2)nc2ccccn12 | -9.4% (inactive) |
| CC1CCN(C(=O)c2ccc(S(=O)(=O)Cc3cc(F)ccc3F)c([N+](=O)[O-])c2)CC1 | 64% (active) |
| CCOC(=O)c1ccc(NC(=O)c2nc[nH]c2C(=O)N[C@@H](CCCCNC(=O)OC(C)(C)C)C(=O)OC(C)(C)C)cc1 | 19.6% (inactive) |
| Cc1oc2c(c1C(=O)N1CCOCC1)C(=O)c1ccccc1C2=O | 62.5% (active) |
| C=C(C)COc1ccc(-c2n[nH]c(C)c2-c2ccccc2)c(O)c1 | 2.2% (inactive) |
